# According to PubChem BioAssay (NCATS):
# Results filed as inconclusive are left out. A number with no mark means an inactive call. The source made the active and inactive calls.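 How the source made its calls: active means compounds whose dose-response curve shows a full or clear partial loss of cell viability, called from curve shape rather than a numeric limit; inconclusive means weak partial curves or an effect only at the top dose; inactive means no dose-dependent loss of viability.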
# Experiment: Cell Viability - Hek293 (AID 427);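 further: cells exposed to compound for 40 hours at 37 °C before reading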
# Conditions: qHTS
# Description: NIH Chemical Genomics Center [NCGC]
# NIH Molecular Libraries Screening Centers Network [MLSCN]
# National Institutes of Environmental Health Sciences [NIEHS]
# National Toxicology Program [NTP]
# We have developed a 1536-well cell-based assay for quantitative high throughput screening (qHTS) against a number of cell lines to determine in vitro cytotoxicity of small molecules. This particular assay uses the Hek 293 cell line which is derived from human embryonic kidney cells (transformed with adenovirus).
# NCGC Assay Protocol Summary:
# The CellTiter-Glo luminescent cell viability assay (Promega) is a homogeneous method to measure the number of viable cells in culture. The end point readout of this assay is based on quantitation of intracellular ATP, an indicator of metabolic activity, using the luciferase reaction. Luciferase catalyzes the oxidation of beetle Luciferin to oxyluciferin and light in the presence of ATP. The luminescent signal is proportional to amount of ATP present.
# Using the CellTiter-Glo luminescent cell viability assay, the amount of cellular ATP was measured in the Hek293 cell line with complete culture medium following compound treatment for 40 hours. The assay was performed in opaque white Kalypsys 1536-well plates. In the screen, tamoxifen and doxorubicin were used as positive controls. Library compounds were measured for their ability to cause acute toxicity in the cell line, as reflected by a decrease in intracellular ATP levels, in a concentration-dependent manner. Data were normalized to the controls for basal activity (DMSO only) and 100% inhibition (100 uM tamoxifen). AC50 values were determined from concentration-response data modeled with the standard Hill equation.
# qHTS protocol fo CellTiter Glo Hek 293 cellular assay
# [Step] [Parameter] [Value] [Description]
# 2. Time; 5 hr; 37 °C incubation
# 4. Controls; 23 nL; Tamoxifen 0.34 uM to 100 uM & Doxorubicin 0.02 nM to 100 uM
# 5. Time; 40 hr; 37 °C incubation
# 6. Reagent; 5 uL; CellTiter Glo reagent
# 7. Time; 20 min; Room Temperature
# 8. Detection; Luminescence; Viewlux plate reader
# Keywords: cell viability, cytotoxicity, Hek293 cell line, luminescence, NTPHTS, NTPHTS_NCGC, NIEHS, EPA, DSSTox, MLSMR, MLSCN, NIH Roadmap, qHTS, NCGC
# Potency means the concentration at half of the fitted maximal effect.
row,Compound,Potency
1,Cc1noc(NS(=O)(=O)c2ccc(N)cc2)c1C,> 92 µM
2,CN(C)c1ccc(C(=C2C=CC(=[N+](C)C)C=C2)c2ccc(N(C)C)cc2)cc1,5.18 µM (active)
3,CCc1cc(C(N)=S)ccn1,> 92 µM
4,NC(N)=NC(N)=NCCc1ccccc1,> 92 µM
5,C[C@]12C=CC(=O)C=C1CC[C@@H]1[C@@H]2C(=O)C[C@@]2(C)[C@H]1CC[C@]2(O)C(=O)CO,> 92 µM
6,O=C(N[C@H](CO)[C@H](O)c1ccc([N+](=O)[O-])cc1)C(Cl)Cl,> 92 µM
7,Cc1cc(NS(=O)(=O)c2ccc(N)cc2)no1,> 92 µM
8,NNC(=O)c1ccncc1,> 92 µM
9,CC(=O)Oc1ccccc1C(=O)Nc1ncc([N+](=O)[O-])s1,32.6 µM (active)
10,Cc1ccnc2c1NC(=O)c1cccnc1N2C1CC1,> 92 µM
11,O=C(O)c1cc(=O)[nH]c(=O)[nH]1,> 92 µM
12,CC(=O)[C@H]1CC[C@H]2[C@@H]3CCC4=CC(=O)CC[C@]4(C)[C@H]3CC[C@]12C,48.5 µM (active)
13,Cc1ncc([N+](=O)[O-])n1CCO,> 92 µM
14,Cc1nnc(NS(=O)(=O)c2ccc(N)cc2)s1,> 92 µM
15,CC1=NN(c2ccccc2)C(=O)C1,> 92 µM
16,CC[C@H](C)C(=O)O[C@H]1C[C@@H](C)C=C2C=C[C@H](C)[C@H](CC[C@@H]3C[C@@H](O)CC(=O)O3)[C@H]21,> 92 µM
